A selection: hits, their analogues and other compounds. The true share with any hit is near 3.5%.
MITF inh – human MITF inhibition, primary screen. O75030. AlphaScreen MITF homodimerization, bead proximity signal. inhibition, % at 2.6 µM. 650,000 compounds, 0.91% hits. AID 1259374; in the data active = inhibition above about 50%;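 also: 0% = vehicle wells with protein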
Target sequence (O75030 whole entry, looked up): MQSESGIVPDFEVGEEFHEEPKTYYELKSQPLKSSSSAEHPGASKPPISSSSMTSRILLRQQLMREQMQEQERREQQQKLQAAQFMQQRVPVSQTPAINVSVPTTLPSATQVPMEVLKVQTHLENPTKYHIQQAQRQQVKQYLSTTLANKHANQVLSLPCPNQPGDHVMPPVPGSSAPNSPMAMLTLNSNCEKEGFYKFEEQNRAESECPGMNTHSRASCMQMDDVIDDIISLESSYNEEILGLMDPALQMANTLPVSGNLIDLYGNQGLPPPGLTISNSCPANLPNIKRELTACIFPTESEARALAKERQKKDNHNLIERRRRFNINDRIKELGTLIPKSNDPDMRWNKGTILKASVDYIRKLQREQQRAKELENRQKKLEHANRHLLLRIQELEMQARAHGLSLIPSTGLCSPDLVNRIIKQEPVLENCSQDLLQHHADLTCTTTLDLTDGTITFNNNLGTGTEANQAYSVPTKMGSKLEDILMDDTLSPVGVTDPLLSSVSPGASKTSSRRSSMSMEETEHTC
FBW7 act – human FBW7 E3 ligase activation, primary screen. Q969H0. AlphaScreen FBW7–phospho-cyclin E peptide binding, activator screen. normalized activity (activation), % at 26.1 µM. 650,000 compounds, 0.13% hits. AID 1259310; in the data active = normalized activity above about 1.9%;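 also: purified mutant Fbw7 with reduced substrate affinity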
TEAD-YAP block – TEAD-YAP interaction inhibition. inhibition, % at 9.12 µM. AID 1259422. 640,000 compounds, 1.4% hits. HEK-TIYL cells, TEAD-Gal4/YAP UAS-luciferase luminescence; in the data active = inhibition above about 32%;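 also: 0% = median of test compound wells and 100% = reference inhibitor wells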
GPR151 ag – activates the human receptor GPR151 | PathHunter beta-arrestin GPR151 cells, luminescence | activation, % at 11.2 µM | 650,000 compounds, 1% hits; in the data active = activation above about 4.9%;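 also: 0% = median of compound wells and 100% = cells with positive control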
Numbers without * were called inactive.

SMILES	MITF inh	FBW7 act	TEAD-YAP block	GPR151 ag
COc1cc(NS(=O)(=O)c2ccc(OC)c(OC)c2)c(OC)cc1Cl	9	0	48*	2
CC(=O)c1cn(CC(=O)Nc2cccc(C)c2C)c2ccccc12	-2	0	40*	0
O=C1CCCN1CCCNc1nc(Nc2ncccn2)nc2c1ncn2-c1ccsc1	-5	0	0	1
O=C(O)C1Nc2ccc(OC(F)(F)F)cc2C2C=CCC12 (stereo not drawn)	75*	0	1	0
N=C1/C(=C/c2ccc(OCc3ccc4c(c3)OCO4)c(Cl)c2)C(=O)N=C2SC=CN12	-5	0	39*	-5
CCCCN1C=CC(=C2C(=O)c3ccccc3C2=O)C=C1	18	1	96*	-8
c1cc(-n2cnc3c(NCCN4CCOCC4)nc(N4CCOCC4)nc32)cs1	0	0	56*	-1
CCC(C)NCCOc1ccccc1C (stereo not drawn)	23	0	10	0
COc1ccc(Br)cc1/C=N/NC(=O)CSc1ncccn1	19	0	-2	-2
Fc1cccc(-c2nn3c(C4COc5ccccc5O4)nnc3s2)c1 (stereo not drawn)	-6	0	3	0
Cc1ccc(NC(=O)Cn2nnc(-c3ccccc3NC(=O)c3cccs3)n2)cc1	2	0	54*	2
Cc1ccc2nc(-c3ccc(C)c(N)c3)oc2c1	11	1	55*	-8
CCC(=O)Nc1ccc2c(c1)C(=O)N(C1CCCCC1)C2=O	-1	0	-13	0
CC(C)n1cnc2c(NC3CCN(Cc4ccccc4)CC3)nc(Nc3ccccn3)nc21	13	0	30	0
Cc1cc(C)n(C(=O)/C=C/c2c(F)cccc2Cl)n1	10	0	18	0
Cc1ccc2nc(-c3ccc(Br)c(N)c3)oc2c1	20	1	70*	-2
CCN(CC)c1ccc(N=Nc2ncn[nH]2)cc1	36	-2	44*	-1
COc1cc(Nc2nc(Nc3ccc(N4CCOCC4)cc3)c3ncn(C(C)C)c3n2)cc(OC)c1OC	17	0	33*	1
COc1cccc(/C=N/NC(=O)c2ccc(-c3ccccc3)cc2)c1O	2	0	83*	-1
CCCCNC(C)C1COc2ccccc2O1 (stereo not drawn)	9	0	3	0
O=C(NCCO)c1ccnc(N2CCN(c3ccccn3)CC2)c1	9	0	-8	1
COc1cc2c(cc1O)CC[C@@H]1[C@@H]2CC[C@]2(C)[C@@H](O)CC[C@@H]12	17	0	53*	-1
Cc1[nH]ncc1-c1ccc2cnc(Nc3ccc(-n4cnc(N5CCOCC5)n4)cc3)nc2c1	18	0	85*	0
O=C(NC(=S)N1CCOCC1)c1cccnc1	11	0	1	0
COc1cc(OC)cc(C(=O)Nc2ccc(S(=O)(=O)Nc3nccc(C)n3)cc2)c1	14	2.0*	-13	1
SMILES	MITF inh	FBW7 act	TEAD-YAP block	GPR151 ag
Cc1ccc(NC(=O)COc2ccccc2)c(N)c1	11	0	-45	0
COc1cccc(C(=O)Nc2nnc(SC)s2)c1	-3	0	43*	-10
CCCCN(C)C(=O)c1nc2ccccn2c1CN(C)Cc1cc(C)[nH]n1	-5	0	-5	1
COC(=O)CNC1CCN(c2ccc(C(=O)NCc3ccc4c(c3)OCO4)cc2)CC1	16	0	3	-2
Cc1cc(C(=O)CSc2nnc3ccccn23)c(C)n1Cc1ccco1	1	0	61*	-3
Cc1ccc(N2C(=O)CC(N3CCN(C/C=C/c4ccccc4)CC3)C2=O)cc1 (stereo not drawn)	-5	0	-12	0
O=C(NC1(C(F)(F)F)NC(=O)N(c2ccc(F)cc2)C1=O)c1ccc(F)cc1 (stereo not drawn)	5	0	11	1
CC1CCN(C(=O)CSc2nnc(-c3ccc4c(c3)OCCO4)o2)CC1	3	0	3	2
CN1CCC(N2CCC(Oc3cccc(C(=O)NCCn4cccn4)c3)CC2)CC1	-11	0	-23	0
Cc1ccc(C(=O)CN(C(=O)CCl)c2ccccc2)cc1	1	0	36*	-1
Cc1ccc2nc(-c3ccccn3)[nH]c2c1	-3	-2	64*	-8
O=C(CSc1cccc2cccnc12)N1CCCCC1	-8	0	-19	0
CN1CCN(c2ccc([N+](=O)[O-])cc2C(=O)c2ccc(Br)cc2)CC1	9	0	52*	0
COc1ccc(C(=O)Nc2cc(C(=O)Nc3cccc(C(F)(F)F)c3)ccc2N2CC3CC(C2)c2cccc(=O)n2C3)cc1 (stereo not drawn)	7	0	16	-1
CC1=NN(c2ccccc2)C(=O)/C1=C\c1ccccc1OCc1ccccc1	21	0	-7	-5
O=C(N/N=C/c1c(O)ccc2ccccc12)c1[nH]ncc1Br	26	-1	42*	0
Cc1ccc(-n2ncc3c(SCC(=O)NC(C)C)ncnc32)c(C)c1	2	0	0	1
Cc1ccccc1OCc1nc2ccc(-c3cn[nH]c3C)cc2c(=O)[nH]1	6	0	48*	0
CCOC(=O)c1c(-c2ccc(OC)cc2)csc1NC(=O)CSc1ncn[nH]1	4	0	35*	3
COc1ccccc1NC(=O)N1CCCC1C(=O)NCc1ccccc1F (stereo not drawn)	10	0	4	1
CO/N=C/c1ccc(OC)c(Oc2nc(OC)cc(OC)n2)c1	4	0	33*	2
O=C1CC(Sc2ccccc2)C2COC1O2 (stereo not drawn)	-4	0	-3	1
COc1cccc(/C=N/NC(=O)c2cc(O)c(O)c(O)c2)c1O	46	0	8	-2
CCOc1ccc(-n2cc(-c3ccccc3)c3c(NC(CC)CO)ncnc32)cc1 (stereo not drawn)	3	0	13	1
CCN1/C(=C/c2ccc3ccccc3[n+]2CC)Sc2ccc(OC)cc21	18	0	90*	1
SMILES	MITF inh	FBW7 act	TEAD-YAP block	GPR151 ag
Cc1cccc(NC(=O)C2COc3ccccc3O2)n1 (stereo not drawn)	7	0	-30	1
COc1cc(C)c(S(=O)(=O)N2CCc3ccccc32)cc1C	13	0	50*	0
COc1ccc(C)cc1-n1nnnc1SCC(=O)c1[nH]c(C)c(C(C)=O)c1C	12	0	33*	0
COc1ccc(Br)cc1CN1CCCCC1	-2	0	5	1
COc1cc(C2C3=C(Nc4ncnn42)c2ccccc2CC3)cc(OC)c1OC (stereo not drawn)	13	0	68*	1
O=C(c1ccco1)N1CCN(c2ncc(-c3cccnc3)n3ccnc23)CC1	-24	2.3*	-70	1
CC12C=CC(CO)(O1)C1C(=O)N(c3ccc([N+](=O)[O-])cc3)C(=O)C12 (stereo not drawn)	-3	0	-11	0

Compound activity deposited in PubChem by The Scripps Research Institute Molecular Screening Center.
